Assay results published in PubChem BioAssay (NCI).
About 79,000 compounds went through this panel and 15% of them were active in at least one assay; those are over-represented in the sample as a whole. Active and inactive are the calls of the source. No stated cut-off is given here; in the data, active means growth inhibition above about 70%; inactive means the rest.

Columns and labels:
[1] = NCI Yeast Anticancer Drug Screen. Data for the rad14 strain (AID 159);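 further: 0% = growth of vehicle-treated control cultures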; details: S. cerevisiae rad14 strain growth inhibition, stronger effect = higher value
Procedure, shortened: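 Growth inhibition vs vehicle controls; genetically altered yeast strain (DNA damage repair defect) treated with test compounds.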

[2] = NCI Yeast Anticancer Drug Screen. Data for the CLN2oe strain (AID 163);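 further: 0% = growth of vehicle-only control cultures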; details: S. cerevisiae CLN2oe strain, stronger effect = higher value
Procedure, shortened: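 Compounds are applied to yeast harbouring a defined cell-cycle control change; reduced growth compared with vehicle-treated controls gives the value.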

[3] = NCI Yeast Anticancer Drug Screen. Data for the cln2 rad14 strain (AID 165);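 further: 0% = growth equal to vehicle treated cultures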; details: S. cerevisiae cln2 rad14 strain, stronger effect = higher value
Procedure, shortened: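 Readout is yeast growth inhibition versus vehicle-treated controls, using a strain with cln2 and rad14 alterations exposed to compound.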

[4] = NCI Yeast Anticancer Drug Screen. Data for the bub3 strain (AID 167); details: S. cerevisiae bub3 mutant strain, stronger effect = higher value
Procedure, shortened: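 Readout: yeast growth inhibition, expressed relative to vehicle-only wells. The test organism is a mutant strain from a panel with lesions in DNA repair or checkpoint genes.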

[5] = NCI Yeast Anticancer Drug Screen. Data for the mlh1 strain (AID 171);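 further: 0% = growth of vehicle-treated control cultures of the same strain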; details: S. cerevisiae mlh1 strain growth inhibition, stronger effect = higher value
Procedure, shortened: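 Measured: yeast growth. Reference: vehicle-treated controls. Organism: strain with a defined alteration affecting DNA damage repair or cell cycle control, treated with compound.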

[6] = NCI Yeast Anticancer Drug Screen. Data for the sgs1 strain (AID 173);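 further: 0% = growth of vehicle-only control cultures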; details: S. cerevisiae sgs1 mutant, stronger effect = higher value
Procedure, shortened: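 Each compound was added to cultures of the altered yeast strain. Growth was recorded, and inhibition was derived by comparison with vehicle controls.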

[7] = NCI Yeast Anticancer Drug Screen. Data for the mlh1 rad18 strain (AID 175); details: S. cerevisiae mlh1 rad18 strain growth inhibition, stronger effect = higher value
Procedure, shortened: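 Genetically defined yeast (DNA repair-deficient) exposed to compounds; growth inhibition determined relative to vehicle.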

[8] = NCI Yeast Anticancer Drug Screen. Data for the rad18 strain (AID 177); details: S. cerevisiae rad18 mutant growth inhibition, stronger effect = higher value
Procedure, shortened: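 Vehicle-treated cultures served as the baseline for scoring compound-induced growth inhibition in DNA-repair-mutant yeast.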

[9] = NCI Yeast Anticancer Drug Screen. Data for the wt1 strain (AID 149);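 further: 0% = growth of vehicle-treated wt1 cultures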; details: S. cerevisiae wt1 strain (SPY 50644) growth inhibition, stronger effect = higher value
Procedure, shortened: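 Growth inhibition read against vehicle controls after compound exposure of the wt1 yeast strain.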

[10] = NCI Yeast Anticancer Drug Screen. Data for the mgt1 strain (AID 153); details: S. cerevisiae mgt1 mutant growth inhibition, stronger effect = higher value
Procedure, shortened: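 Vehicle-normalized growth inhibition is determined in mgt1 yeast, a strain selected for a defined alteration in DNA repair or cell cycle control.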

[11] = NCI Yeast Anticancer Drug Screen. Data for the rad50 strain (AID 155);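 further: 0% = growth of vehicle-only cultures of the same strain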; details: S. cerevisiae rad50 strain growth inhibition, stronger effect = higher value
Procedure, shortened: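 Readout: growth inhibition relative to vehicle-treated cultures. Compound exposure was carried out in a genetically defined yeast strain deficient in DNA damage repair.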

[12] = NCI Yeast Anticancer Drug Screen. Data for the mec2-1 strain (AID 157); details: S. cerevisiae mec2-1 strain, stronger effect = higher value
Procedure, shortened: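 Mutant yeast (mec2-1) grown with compound; growth inhibition relative to vehicle control reported.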

[13] = NCI Yeast Anticancer Drug Screen. Data for the sgs1 mgt1 strain (AID 161);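 further: 0% = growth of cultures given vehicle only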; details: S. cerevisiae sgs1 mgt1 strain, stronger effect = higher value
Procedure, shortened: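 Compounds are added to genetically altered yeast, and growth is compared with cultures given vehicle alone to give percent inhibition.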

[14] = NCI Yeast Anticancer Drug Screen. Data for the wt2 strain (AID 169);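 further: 0% = growth of vehicle-treated yeast cultures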; details: S. cerevisiae wt2 strain growth inhibition, stronger effect = higher value
Procedure, shortened: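 Against vehicle-treated controls, the growth of yeast exposed to each compound was compared, and the inhibition was recorded.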

[15] = at 5.0 µM (retest, dose inferred, filed as 0.5)
[16] = at 50.0 µM (retest, dose inferred, filed as 5.0)

Measured: growth inhibition

Cc1c(N=Nc2ccc(Cl)cc2)c(C)n(C2OC(CO)C(O)C(O)C2O)c(=S)c1C#N (stereo unspecified)
active: [1]; at 100.0 µM 71% | [4]; at 50.0 µM 75.5% | [5]; at 100.0 µM 90% | [6]; at 100.0 µM 82% | [7]; at 50.0 µM 83.9% | [8]; at 100.0 µM 83%
inactive: [2]; at 1.2 µM -2% | [2]; at 3.7 µM -2% | [2]; at 11.0 µM 1% | [2]; at 33.0 µM 15% | [2]; at 100.0 µM 54% | [3]; [15] 44% | [3]; [16] 52% | [3]; at 50.0 µM 59.5% | [4]; at 1.2 µM 0% | [4]; at 3.7 µM 2% | [4]; [15] 1% | [4]; at 11.0 µM 9% | [4]; at 33.0 µM 23% | [4]; [16] -3% | [4]; at 100.0 µM 45% | [5]; at 1.2 µM 2% | [5]; at 3.7 µM 1% | [5]; at 11.0 µM 8% | [5]; at 33.0 µM 45% | [6]; at 1.2 µM 1% | [6]; at 3.7 µM 5% | [6]; at 11.0 µM 12% | [6]; at 33.0 µM 55% | [7]; [15] -19% | [7]; [16] 53% | [8]; at 1.2 µM -1% | [8]; at 3.7 µM 8% | [8]; at 11.0 µM 18% | [8]; at 33.0 µM 59%

Cc1cc(N(CCOS(C)(=O)=O)CCOS(C)(=O)=O)ccc1C=O
active: [1]; at 100.0 µM 83% | [7]; [16] 88% | [7]; at 50.0 µM 82.5% | [8]; at 11.0 µM 70% | [8]; at 33.0 µM 86% | [8]; at 100.0 µM 89%
inactive: [9]; at 1.2 µM 27% | [9]; at 3.7 µM 28% | [9]; at 11.0 µM 32% | [9]; at 33.0 µM 37% | [9]; at 100.0 µM 31% | [10]; at 1.2 µM 14% | [10]; at 3.7 µM 26% | [10]; at 11.0 µM 34% | [10]; at 33.0 µM 41% | [10]; at 100.0 µM 44% | [11]; at 1.2 µM 4% | [11]; at 3.7 µM 16% | [11]; [15] 29% | [11]; at 11.0 µM 26% | [11]; at 33.0 µM 43% | [11]; [16] 57% | [11]; at 50.0 µM 50% | [11]; at 100.0 µM 66% | [12]; at 1.2 µM 6% | [12]; at 3.7 µM 23% | [12]; [15] 24% | [12]; at 11.0 µM 24% | [12]; at 33.0 µM 41% | [12]; [16] 57% | [12]; at 50.0 µM 54.8% | [12]; at 100.0 µM 68% | [1]; at 1.2 µM 20% | [1]; at 3.7 µM 36% | [1]; at 11.0 µM 50% | [1]; at 33.0 µM 64% | [13]; [15] 13% | [13]; [16] 38% | [13]; at 50.0 µM 12.8% | [2]; at 1.2 µM 2% | [2]; at 3.7 µM 9% | [2]; at 11.0 µM 10% | [2]; at 33.0 µM 36% | [2]; at 100.0 µM 34% | [3]; [15] 34% | [3]; [16] 45% | [3]; at 50.0 µM 36.9% | [4]; at 1.2 µM 16% | [4]; at 3.7 µM 17% | [4]; [15] -3% | [4]; at 11.0 µM 4% | [4]; at 33.0 µM 18% | [4]; [16] 13% | [4]; at 50.0 µM 4.7% | [4]; at 100.0 µM 34% | [14]; at 1.2 µM -45% | [14]; at 3.7 µM -46% | [14]; at 11.0 µM -43% | [14]; at 33.0 µM 1% | [14]; at 100.0 µM 33% | [5]; at 1.2 µM 14% | [5]; at 3.7 µM 28% | [5]; at 11.0 µM 24% | [5]; at 33.0 µM 52% | [5]; at 100.0 µM 60% | [6]; at 1.2 µM 19% | [6]; at 3.7 µM 22% | [6]; at 11.0 µM 39% | [6]; at 33.0 µM 51% | [6]; at 100.0 µM 58% | [7]; [15] 56% | [8]; at 1.2 µM 29% | [8]; at 3.7 µM 50%

O=C(CCCN1CCC2(CC1)OC(=O)N(c1ccccc1)C2=O)c1ccccc1
active: [10]; at 100.0 µM 74% | [11]; at 50.0 µM 83.9% | [1]; at 11.0 µM 74% | [1]; at 33.0 µM 79% | [1]; at 100.0 µM 90% | [13]; at 50.0 µM 85.9% | [3]; [16] 85% | [4]; at 50.0 µM 79.4% | [5]; at 11.0 µM 71% | [5]; at 33.0 µM 70% | [5]; at 100.0 µM 73% | [6]; at 11.0 µM 71% | [6]; at 33.0 µM 72% | [6]; at 100.0 µM 75% | [7]; [16] 78% | [7]; at 50.0 µM 72.9% | [8]; at 3.7 µM 70% | [8]; at 11.0 µM 78% | [8]; at 33.0 µM 80% | [8]; at 100.0 µM 77%
inactive: [9]; at 1.2 µM 43% | [9]; at 3.7 µM 45% | [9]; at 11.0 µM 53% | [9]; at 33.0 µM 52% | [9]; at 100.0 µM 63% | [10]; at 1.2 µM 29% | [10]; at 3.7 µM 44% | [10]; at 11.0 µM 56% | [10]; at 33.0 µM 65% | [11]; at 1.2 µM 31% | [11]; at 3.7 µM 50% | [11]; [15] 31% | [11]; at 11.0 µM 60% | [11]; at 33.0 µM 65% | [11]; [16] 64% | [11]; at 100.0 µM 67% | [12]; at 1.2 µM 44% | [12]; at 3.7 µM 45% | [12]; [15] 37% | [12]; at 11.0 µM 60% | [12]; at 33.0 µM 61% | [12]; [16] 60% | [12]; at 50.0 µM 47.2% | [12]; at 100.0 µM 59% | [1]; at 1.2 µM 53% | [1]; at 3.7 µM 63% | [13]; [15] 48% | [13]; [16] 69% | [3]; [15] 64% | [3]; at 50.0 µM 65% | [4]; at 1.2 µM 20% | [4]; at 3.7 µM 29% | [4]; [15] 53% | [4]; at 11.0 µM 35% | [4]; at 33.0 µM 38% | [4]; [16] 67% | [4]; at 100.0 µM 50% | [14]; at 1.2 µM 7% | [14]; at 3.7 µM 24% | [14]; at 11.0 µM 32% | [14]; at 33.0 µM 38% | [14]; at 100.0 µM 40% | [5]; at 1.2 µM 35% | [5]; at 3.7 µM 66% | [6]; at 1.2 µM 53% | [6]; at 3.7 µM 67% | [7]; [15] 23% | [8]; at 1.2 µM 63%
